The full ranking holds about 33,000 sequences; the median of “E-score (-0.5 to 0.5)” is about -0.011, and the highest 2% start at about 0.28. This is one part of a sample in which the highest values are shown more often than they occur.
Target: T1, Gcr1 (UniProt P07261)
T1 sequence: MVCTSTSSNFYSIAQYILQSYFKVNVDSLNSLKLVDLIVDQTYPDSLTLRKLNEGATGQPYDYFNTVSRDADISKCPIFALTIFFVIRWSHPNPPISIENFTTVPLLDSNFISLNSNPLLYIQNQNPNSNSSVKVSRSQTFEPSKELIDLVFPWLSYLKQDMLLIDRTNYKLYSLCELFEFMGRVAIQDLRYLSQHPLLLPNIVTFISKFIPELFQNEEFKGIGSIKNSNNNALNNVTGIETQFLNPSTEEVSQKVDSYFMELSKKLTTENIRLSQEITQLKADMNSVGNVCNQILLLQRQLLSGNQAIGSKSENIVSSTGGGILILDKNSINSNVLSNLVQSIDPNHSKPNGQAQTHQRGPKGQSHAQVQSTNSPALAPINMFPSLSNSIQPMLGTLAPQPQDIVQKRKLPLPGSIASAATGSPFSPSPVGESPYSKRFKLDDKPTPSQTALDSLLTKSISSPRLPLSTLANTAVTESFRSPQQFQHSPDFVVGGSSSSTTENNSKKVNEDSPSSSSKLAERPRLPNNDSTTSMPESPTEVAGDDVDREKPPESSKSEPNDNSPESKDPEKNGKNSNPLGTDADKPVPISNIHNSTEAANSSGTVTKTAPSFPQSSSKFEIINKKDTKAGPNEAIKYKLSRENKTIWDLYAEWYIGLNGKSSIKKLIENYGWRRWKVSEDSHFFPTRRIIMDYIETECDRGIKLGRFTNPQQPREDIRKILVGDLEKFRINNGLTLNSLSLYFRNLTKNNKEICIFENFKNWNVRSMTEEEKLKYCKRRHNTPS
Assay: PBM E-score (8-mer binding enrichment) (E-score (-0.5 to 0.5)); higher = stronger / more preferred TF binding
Conditions: protein concentration: 100 nM; construct: GST-full length
Summary of the method: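 Yeast transcription factors carrying a GST tag, as full-length proteins or DNA-binding domains, were produced by PURExpress in vitro transcription/translation. About 100-200 nM protein was applied to universal all-10-mer Agilent arrays, double-stranded by primer extension on fresh or once-stripped slides. Bound protein was detected with fluorescent anti-GST, and scans were normalised with masliner. The Universal PBM Analysis Suite gave each ungapped eight-base word, pooled with its reverse complement, an E-score, a modified Wilcoxon-Mann-Whitney statistic.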

Sequence | PBM E-score
CAAGAGCG | 0.0229
AGTGGCTA | -0.0284
ACGGCTCT | -0.00284
GGGACCTA | 0.0741
ATAGATTC | 0.114
GCTGACTA | -0.0111
GTCAAGGA | 0.0238
AGGCCGCG | 0.0497
GCGAATTA | -0.00089
CCGGAAGG | 0.0607
CCGGAGAA | -0.189
CTCCAATA | 0.075
CCGATACA | 0.0692
GAGTTCAC | -0.0309
CAGACGCG | 0.136
CCCGATGA | -0.0833
AGACGCAG | 0.0695
AACCGGAA | 0.2
ACTACAAC | 0.0309
CATTTACG | 0.0351
CCATCTAA | 0.0606
AAAGGAAC | 0.219
AGAGGTAT | 0.196
CGGAGCCG | 0.0209
AGGGAACC | 0.203

Sequence | PBM E-score
CTGGCGGC | 0.265
CGGTAGCC | 0.296
AAATCTGC | 0.0369
CGACCCCC | -0.203
AAAGAATA | -0.0583
AGGCAGTA | -0.0662
AAAATCCA | -0.012
GGCACCCC | 0.322
AGCACGCT | -0.123
GGGTGATA | 0.0068
GAGGAAAC | -0.104
ACAGGAAT | 0.307
CATAACCC | -0.121
GGCCTCCA | 0.172
CATTGAAG | -0.12
ACGTCCAC | 0.104
AATAGGCG | 0.168
TGGTGGAA | 0.124
TAGAAACA | 0.112
AAAATGGG | 0.29
CGGCTGCA | 0.0568
CGGAACCC | 0.348
ATTAGGCC | -0.116
GGGCACGA | 0.0341
CTGGATTA | 0.246

Sequence | PBM E-score
CTCTTCAA | 0.00436
TACAAGAA | 0.379
CGAAGTTA | 0.0921
CAGGATCA | -0.179
GTATCTAA | 0.16
ACGGTATC | -0.0774
GAGCGCCC | 0.234
AACTTCCT | 0.376
AAGGGGTC | -0.19
GACTGGAC | 0.0539
AGTGGAAA | 0.0918
GAGAAGCA | 0.111
CCTTTCAG | -0.117
TGCTGGAA | 0.136
CACCTAAA | 0.266
AGGAATCC | 0.459
AACATCCG | 0.164
AATAGTGG | 0.425
CACGAAGA | -0.098
CTCCGGGA | 0.00075
CCGCGAGC | -0.0368
ATAGTAAG | -0.0276
AGAGCAGC | 0.0483
CCACGCCG | -0.106
GGGCCTAC | -0.25

Sequence | PBM E-score
GACATTCA | -0.094
AGCTTCTC | 0.25
GCACCAAC | 0.197
TCTTCTAA | 0.329
GGAAACCC | 0.106
GGAGCCAC | 0.289
ATTCCAAG | 0.196
ACGATCCT | -0.0105
TTATGGAA | 0.163
AGAATCCA | 0.249
ATTTGGAA | 0.373
AGGGTTCC | 0.312
ACCCACAC | -0.0404
CGACTCCA | 0.0419
AACTAGTT | 0.0246
CGCGAGTC | -0.109
CAATAGGA | 0.13
ATCCTGTA | 0.28
ACACCTTA | 0.0539
ACACGCAA | 0.127
GGTGCTTA | 0.259
GTTCCTAA | 0.237
ACGCTGCC | 0.339
CCCGGACG | -0.0526
ACAGGCAG | 0.252

Sequence | PBM E-score
GCTTTCTA | -0.196
AGAACCCA | 0.234
TGGATCCA | 0.317
AGATCCCA | 0.265
AGCGCCTA | 0.164
GATGCGGA | 0.033
ATTATGGA | 0.161
ACTTTCAC | 0.0906
AACAGGTA | 0.269
CCATTGGC | 0.0633
AGGACGAG | -0.073
CTGGCGTC | 0.279
ATAGAAGC | 0.315
AGGTTCCA | 0.327
ACCGTTAA | -0.119
CCGCAGCC | 0.223
GGAGTCCA | 0.344
CGGGTATC | 0.131
ATTTCGGA | 0.285
AGCCGTGG | -0.108
CGCGTTAA | -0.167
CTAGTGGC | 0.106
AGTGGCTC | 0.218
ATGGAACA | -0.0319
AGACGCGC | 0.289

Sequence | PBM E-score
ACAGGGAC | 0.107
GCATCCCA | 0.309
ATGCTAAC | 0.139
CACTGGAA | 0.318
CGTAAGAA | -0.113
ACGAAGCG | 0.0293
GAGATCCC | 0.0362
CCCATTTA | 0.293
CTTGGTTC | 0.149
ACAGGATG | 0.372
CCAGTAAG | 0.222
AAGAAGAC | 0.0399
CTCCAGAA | 0.0346
AAGAATCA | 0.142
ACAGCAGA | -0.0557
AGCTTCGC | 0.173
GGAATTCC | 0.426
CCATTTAA | 0.304
AGTCGAGC | -0.0406
ATTCTCGG | 0.123
CTCTCCAA | -0.0761
CTGCGCCA | -0.135
GGGGATAC | 0.0984
CGGGATTC | 0.39
CCATGCCG | -0.2

Sequence | PBM E-score
GCAAACTA | 0.0887
AAAATCCG | 0.111
GAAGCCCA | 0.368
ACTCTTCT | 0.0323
AGGATCCT | 0.301
CGGGATAA | 0.0532
ATGGATGG | -0.034
GACTTCCC | 0.127
ATTAGGCG | 0.309
ATTCCGGA | 0.197
CGGATGCC | 0.404
GGGCCAAC | -0.13
CAGCCATA | 0.022
AATGCCAA | 0.042
GGTGCCGA | 0.285
CCTGAGAG | -0.131
ACTGGAGC | 0.0795
GATCACCA | -0.0057
AGGGCAGG | -0.173
ACACTGGA | 0.264
ATTTTGGG | 0.274
ATGGCTGC | 0.168

Reference: the supplement of paper PMC3334620
